# Data: ChEMBL document CHEMBL4296182, “CO-ADD screening of NIH NCI Diversity Set V”
# For part of these data: Potency and affinity values are given separately.
# Assays:
# Staphylococcus aureus = assay: Antibacterial activity against Staphylococcus aureus MRSA ATCC 43300 (CO-ADD:GP_020); MIC in CAMBH media using NBS plates, by Resazurin F(560/590); assay type: functional; conditions: Concentration 20 uM, ASSAY_TEST Inhibition of Bacterial Growth, detection method Resazurin, Fluorescence (ex560/em590), MEDIA CAMHB, plate type 384well, CORNING #3640, time 18 hr
# Acinetobacter baumannii = assay: Antibacterial activity against Acinetobacter baumannii ATCC 19606 (CO-ADD:GN_034); MIC in CAMBH media using NBS plates, by Resazurin F(560/590); assay type: functional; conditions: Concentration 20 uM, ASSAY_TEST Inhibition of Bacterial Growth, detection method Resazurin, Fluorescence (ex560/em590), MEDIA CAMHB, plate type 384well, CORNING #3640, time 18 hr
# Escherichia coli = assay: Antibacterial activity against Escherichia coli ATCC 25922 (CO-ADD:GN_001); MIC in CAMBH media using NBS plates, by Resazurin F(560/590); assay type: functional; conditions: Concentration 20 uM, ASSAY_TEST Inhibition of Bacterial Growth, detection method Resazurin, Fluorescence (ex560/em590), MEDIA CAMHB, plate type 384well, CORNING #3640, time 18 hr
# Klebsiella pneumoniae = conditions: Concentration 20 uM; ASSAY_TEST Inhibition of Bacterial Growth; detection method Absorption (OD600); MEDIA CAMHB; plate type 384well; NBS; CORNING #3640; time 18 hr
# Candida albicans = conditions: 20 µM
# Cryptococcus neoformans = conditions: Concentration 20 uM; ASSAY_TEST Inhibition of Fungal Growth; detection method Resazurin; Absorption (OD600-OD570); plate type 384well; NBS; CORNING #3640
Compound,Inhibition (Staphylococcus aureus) [%],Inhibition (Acinetobacter baumannii) [%],Inhibition (Escherichia coli) [%],Inhibition (Klebsiella pneumoniae) [%],Inhibition (Candida albicans) [%],Inhibition (Cryptococcus neoformans) [%]
CCC(C)(C)c1ccc(Oc2cccc(C(=O)O)c2)cc1,-8.99,14.6,-8.34,17.33,8.87,-6.24
CCCCOC(=O)c1cccnc1,2.44,-6.99,12.49,13.5,1.04,-0.89
CC1(CN2CCCC2)CCC(NC(=O)C(c2ccccc2)c2ccccc2)C(C)(C)O1 (stereo not given),23.4,6.65,12.21,18.43,0.1,-5.78
CN1CCC(=C(c2ccc(Cl)cc2)c2ccccn2)CC1.O=C(O)/C=C\C(=O)O [CYCLIRAMINE MALEATE],6.43,-10.18,9.66,13.03,1.65,-5.61
NC(=O)c1ncn2c(=O)n(CCCl)nnc12 [MITOZOLOMIDE],-4.1,10.43,3.54,6.17,2.26,-10.87
Cc1ccc(N2CCN(CC(O)COc3cccc(C)c3)CC2)cc1 (stereo not given),10.15,-11.82,15.19,10.88,-0.24,-16.06
COC1OCC(O)C(NC(=O)N(C)N=O)C1O (stereo not given),-1.39,15.65,-7.74,18.14,5.35,-2.94
c1ccc2c(c1)-c1cccc3cncc-2c13,1.08,-2.19,3.18,7.94,12.2,-10.41
CC(=O)OCCn1c2nc(=O)[nH]c(=O)c-2nc2cc(C)c(C)cc21,-0.64,-11.64,4.08,3.5,-0.26,-7.97
CC(O)(c1ccccc1)C(c1ccccc1)C1CCCCN1 (stereo not given),9.45,13.67,-4.2,13.38,7.26,-3.74
COCC(O)Cn1ccnc1[N+](=O)[O-] (stereo not given) [MISONIDAZOLE],-3.32,6.49,6.97,11.9,1.35,-12.64
Oc1c(Cl)cc(Cl)cc1C1Nc2ccccc2-n2cccc21 (stereo not given),8.71,9.53,-0.55,11.09,1.7,-0.72
Oc1ccc(/N=N/c2ccccc2)c(O)c1/N=N/c1ccccc1,-22.17,3.79,-20.22,-6.85,8.07,33.55
OCc1nc2nc(Cl)c(Cl)[nH]c-2n1,-3.73,14.74,-8.33,8.57,1.75,-8.15
CCOc1ccc(NC(=O)Nc2cc(C(C)C)ccc2C)cc1,-18.22,0.23,-12.49,0.84,0.78,21.16
N#C/C(=C\c1c[nH]c2ccccc12)C(N)=O,13.33,12.56,0.03,10.43,4.53,-10.69
CCOC(=O)c1nn(-c2ccccc2)cc1O,-14.3,-10.69,-0.72,-1.36,0.93,-2.21
CC(=O)O.COc1ccc2nccc(/C=C/c3ccnc4ccc(OC)cc34)c2c1,1.03,-11.4,10.64,6.2,5.73,-5.13
Clc1ccccc1-c1nc2ccccc2[nH]1,11.4,-8.21,9.05,12.13,4.17,-6.44
C=CCC(CC)C(=O)NC(=O)N1CCCc2ccccc21 (stereo not given),-2.1,11.89,-1.31,11.1,4.92,-1.85
C=CCNC(S)=NCC,0.32,-1.02,11.35,13,0.61,-1.87
O=C(O)c1ccc(OCCOc2ccccc2)cc1,-1.13,-7.25,7.53,15.54,7.45,-11.92
O=C1OC(Cc2ccccc2)C(c2ccccc2)C1=O (stereo not given),9.75,11.9,6.23,14.26,6.87,-15.19
O=C(O)CCc1cccnc1,18.41,-3.93,16.49,14.5,1.32,-2.51
CCCCNc1nc(N)ncc1[N+](=O)[O-],5.28,-8.97,14,10.57,8.4,-15.62

Compound,Inhibition (Staphylococcus aureus) [%],Inhibition (Acinetobacter baumannii) [%],Inhibition (Escherichia coli) [%],Inhibition (Klebsiella pneumoniae) [%],Inhibition (Candida albicans) [%],Inhibition (Cryptococcus neoformans) [%]
Cn1c(=O)c2nc(CCCc3ccc([N+](=O)[O-])cc3)[nH]c2n(C)c1=O,7.08,-13.97,3.35,12.88,0.38,-9.63
CC1=C2C3OC(=O)C(C)C3CCC2(C)C=C(Cl)C1=O (stereo not given),-4.99,-5.14,-9.28,10.19,1.04,-2.81
COc1ccc2c(C)cc(C)nc2n1,4.34,-9.69,1.95,-0.51,3.88,-1.59
CN(/N=N/c1[nH]cnc1C(=O)NN)C1CCCCC1,8.69,8.54,-4.79,11.56,3.97,-4.73
CCOCc1cc(O)nc(SC)n1,12.32,-13.24,14.73,11.3,-0.55,-4.91
O=c1[nH]c(=S)c2ncn(-c3ccccc3)c2[nH]1,-3.01,-10.26,3.12,1.95,9.78,-2.67
O=C1C(Br)=Cc2cccc3cccc1c23,13.47,-14.96,6.58,7.6,32.2,12.78
Cn1c(=O)c2c(ncn2CCOC(=O)C(C)(C)Oc2ccc(Cl)cc2)n(C)c1=O [THEOFIBRATE],-5.55,-11.51,14.7,11.96,0.53,-5.77
CCc1ccc(CCN2C(=O)c3ccccc3C2=O)nc1,9.03,4.62,-1.52,17.62,2.59,-6.09
Clc1ccc2nc3ccccc3cc2c1,16.29,9.09,4.02,9.96,5.41,-4.77
Cn1c2c(c(=O)n(C)c1=O)NC1(N2)C(=O)Nc2ccccc21 (stereo not given),7.94,-15.14,2.31,1.11,4.78,-2.52
N#C/C(=C\c1cccnc1)c1ccc(Br)cc1,-11.66,-1.77,-11.06,8.56,35.8,-4.26
COc1c(/C=N/NC(N)=O)c(OC)c(OC)c2c1CCO2,5.41,0.63,-9.64,15.41,4.39,14.65
CCN1CCCCC(=N\O)/C(=N/O)CCCC1,-0.99,-8.24,1.26,23.74,-0.06,-7.99
C=CCOc1c(CCC)cc(CCC)cc1C(N)=O,13.21,14.83,1.32,19.26,5.23,-4.27
Oc1nc2ccccc2n1C1=CCNCC1,-11.2,-15.97,0.33,8.73,2.14,-5.4
O=C1NC(=O)N2CCSC2(Cc2ccccc2)N1 (stereo not given),11.67,11.67,-4.61,17.33,4.4,-2.7
COc1ccccc1C1OC2=Nc3cc([N+](=O)[O-])ccc3NC2=C1O (stereo not given),8.5,-1.62,2.79,1.15,0.19,-4.37
Cc1cc(=O)n2nc(-c3ccc(C(C)(C)C)cc3)cc2[nH]1,15.3,0.45,6.17,14.85,4.49,-5.87
O=C(O)/C(Cc1c[nH]nn1)=N\O,-3.12,-10.75,6.44,7.49,2.24,-5.01
OCC(O)C1OCOC(C(O)CO)C1O (stereo not given),14.61,-8.42,9.4,8.21,0.45,-5.49
O=C(Nc1ccc2ccccc2c1)c1cccc(F)c1,-15.53,-12.84,8.09,2.58,9.01,-2.23
Cc1cnc2cc(Cl)ccc2c1SCC(=O)O,2.5,10.23,1.72,11.14,11.6,-9.96
O=C(O)C1CCC(=O)N1C(=O)OCc1ccccc1 (stereo not given),2.22,-12.76,8.61,12.18,-1.6,-3.17
Cc1ccc(/N=N/c2ccc(N)cc2C)c(S(N)(=O)=O)c1,-7.58,-6.13,2.58,0.06,2.21,-0.55
